# Experimental data as given in PubChem BioAssay AID1159580 (chemical genetic matrix, 2015).
# Hit rate of the full screen: of about 5,500 compounds, about 2,000 (36%) were called active. About 18% were inconclusive and are not listed. The list shows a part of the results. Unmarked numbers belong to inactive results. Rule as the data show it: active = normalized growth mostly below about 0.91 (no sharp cut-off); inconclusive = no clear call, values can overlap the other calls; inactive = mostly above about 0.92.
# Test: chemical genetic growth profiling, strain panel (AID 1159580);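 also: tested at 20 µM; growth read once vehicle control cultures reached saturation at 30 °C; 1 = growth at the plate median or of vehicle wells; lower values mean less growth of the strain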
# Conditions: S. cerevisiae deletion strains, growth OD
smiles,measurement,setting,value
CC(C)c1ccc2c(c1O)CC[C@H]1C3=C(CC[C@]21C)C(=O)OC3,normalized growth,"locus YJL187C, strain SWE1, hits give low values",0.985
same,normalized growth,"locus YJR043C, strain POL32, hits give low values",0.865
same,normalized growth,"locus YJR066W, strain TOR1, hits give low values",0.898
same,normalized growth,"locus YJR075W, strain HOC1, hits give low values",0.866 (active)
same,normalized growth,"locus YKL009W, strain mrt4, hits give low values",0.935
same,normalized growth,"locus YKL068W, hits give low values",0.946
same,normalized growth,"locus YKL085W, strain MDH1 (second series), hits give low values",0.918 (active)
same,normalized growth,"locus YKL085W, strain MDH1, hits give low values",0.918 (active)
same,normalized growth,"locus YKL160W, strain elf1, hits give low values",0.956
same,normalized growth,"locus YKR001C, strain vps1, hits give low values",0.834 (active)
same,normalized growth,"locus YKR026C, strain gcn3, hits give low values",0.931
same,normalized growth,"locus YKR091W, strain srl3, hits give low values",0.967
same,normalized growth,"locus YLL001W, strain dnm1, hits give low values",0.967
same,normalized growth,"locus YLL026W, hits give low values",0.962
same,normalized growth,"locus YLL041C, strain sdh2, hits give low values",0.97
same,normalized growth,"locus YLR027C, strain aat2, hits give low values",0.964
same,normalized growth,"locus YLR039C, strain RIC1, hits give low values",0.628 (active)
same,normalized growth,"locus YLR058C, strain SHM2, hits give low values",0.911
same,normalized growth,"locus YLR102C, strain apc9, hits give low values",0.954
same,normalized growth,"locus YLR113W, strain HOG1, hits give low values",0.909
same,normalized growth,"locus YLR221C, strain rsa3, hits give low values",0.96
same,normalized growth,"locus YLR258W, strain gsy2, hits give low values",0.951
same,normalized growth,"locus YLR262C, strain YPT6 (second series), hits give low values",0.816 (active)
same,normalized growth,"locus YLR262C, strain YPT6, hits give low values",0.667
same,normalized growth,"locus YLR268W, strain sec22, hits give low values",0.923
same,normalized growth,"locus YLR320W, strain mms22, hits give low values",0.863 (active)
same,normalized growth,"locus YLR330W, strain CHS5, hits give low values",0.638 (active)
same,normalized growth,"locus YLR342W, strain FKS1 (second series), hits give low values",0.65 (active)
same,normalized growth,"locus YLR342W, strain FKS1, hits give low values",0.987
same,normalized growth,"locus YLR357W, strain rsc2, hits give low values",0.991
same,normalized growth,"locus YLR370C, strain arc18, hits give low values",0.965
same,normalized growth,"locus YLR384C, strain iki3, hits give low values",0.967
same,normalized growth,"locus YLR418C, strain cdc73, hits give low values",0.7 (active)
same,normalized growth,"locus YML016C, strain PPZ1, hits give low values",0.969
same,normalized growth,"locus YML032C, strain rad52, hits give low values",0.912
same,normalized growth,"locus YML120C, strain ndi1, hits give low values",0.968
same,normalized growth,"locus YML124C, strain tub3, hits give low values",0.988
same,normalized growth,"locus YMR058W, strain fet3, hits give low values",0.961
same,normalized growth,"locus YMR078C, strain ctf18, hits give low values",0.923
same,normalized growth,"locus YMR125W, strain sto1, hits give low values",0.949
same,normalized growth,"locus YMR129W, hits give low values",0.96
same,normalized growth,"locus YMR205C, strain PFK2, hits give low values",0.88
same,normalized growth,"locus YMR223W, strain ubp8, hits give low values",0.91
same,normalized growth,"locus YMR231W, strain pep5, hits give low values",0.975
same,normalized growth,"locus YMR263W, strain SAP30, hits give low values",0.896
same,normalized growth,"locus YMR307W, strain GAS1, hits give low values",0.474 (active)
same,normalized growth,"locus YNL067W, strain RPL9B, hits give low values",0.932
same,normalized growth,"locus YNL071W, strain lat1, hits give low values",0.853 (active)
same,normalized growth,"locus YNL183C, strain NPR1, hits give low values",0.924
same,normalized growth,"locus YNL209W, strain ssb2, hits give low values",0.972
same,normalized growth,"locus YNL233W, strain BNI4, hits give low values",0.723 (active)
same,normalized growth,"locus YNL248C, strain rpa49, hits give low values",0.957
same,normalized growth,"locus YNL250W, strain rad50, hits give low values",0.971
same,normalized growth,"locus YNL271C, strain bni1, hits give low values",0.992
same,normalized growth,"locus YNL298W, strain CLA4, hits give low values",0.957
same,normalized growth,"locus YNL307C, strain MCK1, hits give low values",0.536 (active)
same,normalized growth,"locus YNL322C, strain KRE1 (second series), hits give low values",0.973
same,normalized growth,"locus YNR049C, strain mso1, hits give low values",0.976
same,normalized growth,"locus YNR052C, strain pop2, hits give low values",0.953
same,normalized growth,"locus YOL012C, strain htz1",0.499
same,normalized growth,"locus YOL147C, strain pex11, hits give low values",0.933
same,normalized growth,"locus YOR001W, strain rrp6, hits give low values",0.985
same,normalized growth,"locus YOR061W, strain CKA2, hits give low values",0.964
same,normalized growth,"locus YOR069W, strain VPS5, hits give low values",0.944
same,normalized growth,"locus YOR070C, strain gyp1, hits give low values",0.956
same,normalized growth,"locus YOR080W, strain dia2, hits give low values",0.986
same,normalized growth,"locus YOR083W, strain WHI5, hits give low values",0.966
same,normalized growth,"locus YOR106W, strain vam3, hits give low values",0.999
same,normalized growth,"locus YOR136W, strain idh2, hits give low values",0.929
same,normalized growth,"locus YOR144C, strain elg1, hits give low values",0.958
same,normalized growth,"locus YOR184W, strain ser1, hits give low values",0.671 (active)
same,normalized growth,"locus YOR231W, strain MKK1, hits give low values",0.942
same,normalized growth,"locus YOR265W, strain rbl2, hits give low values",0.963
same,normalized growth,"locus YOR270C, strain vph1, hits give low values",0.794
same,normalized growth,"locus YOR290C, strain snf2, hits give low values",0.909
same,normalized growth,"locus YOR316C, strain cot1, hits give low values",0.968
same,normalized growth,"locus YPL051W, strain arl3, hits give low values",0.932
same,normalized growth,"locus YPL055C, strain LGE1, hits give low values",0.598 (active)
same,normalized growth,"locus YPL078C, strain atp4, hits give low values",0.934
same,normalized growth,"locus YPL106C, strain sse1, hits give low values",0.965
same,normalized growth,"locus YPL240C, strain hsp82, hits give low values",0.971
same,normalized growth,"locus YPL241C, strain CIN2, hits give low values",0.911 (active)
same,normalized growth,"locus YPL256C, strain CLN2, hits give low values",0.876
same,normalized growth,"locus YPR119W, strain clb2, hits give low values",0.951
same,normalized growth,"locus YPR141C, strain kar3, hits give low values",0.965
same,normalized growth,"locus YPR163C, strain tif3, hits give low values",0.794 (active)
same,normalized growth,"locus YPR167C, strain met16, hits give low values",0.947
same,normalized growth,"strain wtn01, hits give low values",0.965
